# Experimental data from publication PMC7862700, “An all-to-all approach to the identification of sequence-specific readers for epigenetic DNA modifications on cytosine”.
# Legend:
# Assay in all cases: DAPPL (digital affinity profiling via proximity ligation, sequencing); 10 mM Tris-HCl pH 7.5, 50 mM NaCl, 1 mM DTT, 4% glycerol, room temperature, 30 min; GST-TFs on glutathione beads, 16-mer random dsDNA library, 0.1% formaldehyde crosslink after washing; high values mean tight binding
# FEV = molecular target: T1, FEV (Homo sapiens, UniProt Q99581 1-238); details: protein: recombinant; tags: N-terminal GST; dsDNA, one strand shown
# T1 sequence: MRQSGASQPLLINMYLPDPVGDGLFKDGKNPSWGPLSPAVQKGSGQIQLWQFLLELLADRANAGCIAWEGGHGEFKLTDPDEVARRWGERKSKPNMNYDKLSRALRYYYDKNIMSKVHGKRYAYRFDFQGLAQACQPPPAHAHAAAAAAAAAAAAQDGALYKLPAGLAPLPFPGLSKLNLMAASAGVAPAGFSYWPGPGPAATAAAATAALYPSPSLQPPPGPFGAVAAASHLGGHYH
# How it was run: (§1)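 Beads coated with glutathione captured GST-fused human transcription factors that had been expressed in yeast, and the factors were then given DNA barcodes and pooled with a tag-only sample. The pools were incubated with 200 nmole of a random double-stranded 16-mer DNA library in Tris/NaCl/DTT/glycerol buffer for 30 min at room temperature, washed, crosslinked with 0.1% formaldehyde and proximity-ligated with BsaI/T4 ligase at 37 °C for 1 h. PCR amplification and Illumina NextSeq500 sequencing came last. Binding signal is each hexamer's read frequency for a factor divided by its frequency for the tag-only sample.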
# ETV5 = ETV5 (Homo sapiens, UniProt P41161 1-510); details: protein: recombinant; tags: N-terminal GST; dsDNA, one strand shown
# Chain of ETV5 (P41161 whole entry): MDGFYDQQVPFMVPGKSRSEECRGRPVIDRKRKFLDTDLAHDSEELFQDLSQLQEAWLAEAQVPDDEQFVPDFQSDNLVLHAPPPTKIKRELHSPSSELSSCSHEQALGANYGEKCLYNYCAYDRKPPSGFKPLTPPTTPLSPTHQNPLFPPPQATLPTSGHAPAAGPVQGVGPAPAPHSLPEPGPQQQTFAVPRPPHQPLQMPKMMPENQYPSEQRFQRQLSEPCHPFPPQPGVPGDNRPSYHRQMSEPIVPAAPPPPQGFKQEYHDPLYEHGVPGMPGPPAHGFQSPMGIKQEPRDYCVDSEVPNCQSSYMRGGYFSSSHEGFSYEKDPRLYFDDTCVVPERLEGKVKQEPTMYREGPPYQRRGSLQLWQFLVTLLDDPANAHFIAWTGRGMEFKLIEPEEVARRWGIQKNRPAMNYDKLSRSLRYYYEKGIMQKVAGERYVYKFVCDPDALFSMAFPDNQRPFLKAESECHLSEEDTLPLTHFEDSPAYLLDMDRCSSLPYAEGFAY
# How it was run: as §1
# HSF1 = HSF1 (Homo sapiens, UniProt Q00613 1-529); details: protein: recombinant; tags: N-terminal GST; chain copies: 3; dsDNA, one strand shown
# Chain of HSF1 (Q00613 whole entry): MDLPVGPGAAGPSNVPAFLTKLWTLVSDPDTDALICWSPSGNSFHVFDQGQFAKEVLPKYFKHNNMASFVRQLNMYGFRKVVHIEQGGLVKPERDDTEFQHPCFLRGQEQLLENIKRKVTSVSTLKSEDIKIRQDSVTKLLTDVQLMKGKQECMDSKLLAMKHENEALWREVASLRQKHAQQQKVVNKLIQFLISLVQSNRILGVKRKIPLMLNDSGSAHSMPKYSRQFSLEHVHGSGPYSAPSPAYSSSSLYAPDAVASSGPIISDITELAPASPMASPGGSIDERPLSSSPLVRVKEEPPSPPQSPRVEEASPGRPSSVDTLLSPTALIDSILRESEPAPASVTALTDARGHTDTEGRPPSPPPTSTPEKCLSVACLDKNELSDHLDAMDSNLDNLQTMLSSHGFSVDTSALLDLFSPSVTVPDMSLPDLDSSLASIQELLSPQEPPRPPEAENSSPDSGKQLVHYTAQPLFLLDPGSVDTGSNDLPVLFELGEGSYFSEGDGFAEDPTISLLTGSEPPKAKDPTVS
# How it was run: as §1
# SPIC = molecular target: T2, SPIC (Homo sapiens, UniProt Q8N5J4 1-248); details: protein: recombinant; tags: N-terminal GST; dsDNA, one strand shown
# T2 sequence: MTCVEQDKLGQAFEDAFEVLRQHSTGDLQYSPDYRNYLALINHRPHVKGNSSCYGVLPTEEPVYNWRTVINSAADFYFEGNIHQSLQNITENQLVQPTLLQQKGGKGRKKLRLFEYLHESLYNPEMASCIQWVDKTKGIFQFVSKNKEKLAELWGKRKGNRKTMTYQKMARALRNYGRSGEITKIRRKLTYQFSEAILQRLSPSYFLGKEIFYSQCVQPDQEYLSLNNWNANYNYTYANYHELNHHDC
# How it was run: as §1
# ELF4 = ELF4 (Homo sapiens, UniProt Q99607 1-663); details: protein: recombinant; tags: N-terminal GST; dsDNA, one strand shown
# Chain of ELF4 (Q99607 whole entry): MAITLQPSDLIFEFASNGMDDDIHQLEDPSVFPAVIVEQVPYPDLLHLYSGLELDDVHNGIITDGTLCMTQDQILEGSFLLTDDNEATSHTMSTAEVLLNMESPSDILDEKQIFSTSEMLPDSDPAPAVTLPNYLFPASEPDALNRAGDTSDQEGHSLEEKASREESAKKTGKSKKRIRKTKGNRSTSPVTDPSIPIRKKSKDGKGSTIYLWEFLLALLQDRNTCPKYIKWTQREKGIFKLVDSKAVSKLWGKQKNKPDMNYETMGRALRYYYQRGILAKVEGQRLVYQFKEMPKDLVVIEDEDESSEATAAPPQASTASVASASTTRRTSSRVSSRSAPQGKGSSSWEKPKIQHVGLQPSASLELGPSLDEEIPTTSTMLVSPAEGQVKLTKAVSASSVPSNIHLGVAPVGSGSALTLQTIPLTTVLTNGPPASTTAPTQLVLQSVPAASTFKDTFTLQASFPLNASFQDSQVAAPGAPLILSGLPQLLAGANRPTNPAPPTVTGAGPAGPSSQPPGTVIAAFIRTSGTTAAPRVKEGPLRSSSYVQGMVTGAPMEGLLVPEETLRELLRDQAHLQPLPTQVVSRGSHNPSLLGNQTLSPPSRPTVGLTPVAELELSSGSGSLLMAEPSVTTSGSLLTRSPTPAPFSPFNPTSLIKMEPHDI
# How it was run: as §1
# ELK4 = molecular target: T3, ELK4 (Homo sapiens, UniProt P28324-2 1-405); details: protein: recombinant; tags: N-terminal GST; dsDNA, one strand shown
# T3 sequence: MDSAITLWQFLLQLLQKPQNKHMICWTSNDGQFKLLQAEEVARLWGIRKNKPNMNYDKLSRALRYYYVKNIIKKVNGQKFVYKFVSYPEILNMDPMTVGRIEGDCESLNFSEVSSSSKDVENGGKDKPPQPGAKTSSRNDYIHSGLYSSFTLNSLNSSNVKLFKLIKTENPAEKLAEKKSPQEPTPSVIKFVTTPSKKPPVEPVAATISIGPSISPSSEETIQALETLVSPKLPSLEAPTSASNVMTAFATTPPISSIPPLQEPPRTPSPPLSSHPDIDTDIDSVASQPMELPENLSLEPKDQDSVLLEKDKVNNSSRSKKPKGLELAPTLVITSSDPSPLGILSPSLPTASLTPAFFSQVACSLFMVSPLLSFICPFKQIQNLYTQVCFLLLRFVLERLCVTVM
# How it was run: as §1
# ETV2 = molecular target: T4, ETV2 (Homo sapiens, UniProt O00321 1-342); details: protein: recombinant; tags: N-terminal GST; dsDNA, one strand shown
# T4 sequence: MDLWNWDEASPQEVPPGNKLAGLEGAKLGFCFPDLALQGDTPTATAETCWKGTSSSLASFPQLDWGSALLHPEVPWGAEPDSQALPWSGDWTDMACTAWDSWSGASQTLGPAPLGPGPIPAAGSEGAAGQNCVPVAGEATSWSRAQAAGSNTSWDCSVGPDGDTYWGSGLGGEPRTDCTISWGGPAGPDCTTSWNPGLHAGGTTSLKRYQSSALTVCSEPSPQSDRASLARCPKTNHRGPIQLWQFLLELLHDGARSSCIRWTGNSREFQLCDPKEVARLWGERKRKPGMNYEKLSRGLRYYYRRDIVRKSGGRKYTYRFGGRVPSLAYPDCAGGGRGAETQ
# How it was run: as §1
# ELF3 = molecular target: T5, ELF3 (Homo sapiens, UniProt P78545 1-371); details: protein: recombinant; tags: N-terminal GST; dsDNA, one strand shown
# T5 sequence: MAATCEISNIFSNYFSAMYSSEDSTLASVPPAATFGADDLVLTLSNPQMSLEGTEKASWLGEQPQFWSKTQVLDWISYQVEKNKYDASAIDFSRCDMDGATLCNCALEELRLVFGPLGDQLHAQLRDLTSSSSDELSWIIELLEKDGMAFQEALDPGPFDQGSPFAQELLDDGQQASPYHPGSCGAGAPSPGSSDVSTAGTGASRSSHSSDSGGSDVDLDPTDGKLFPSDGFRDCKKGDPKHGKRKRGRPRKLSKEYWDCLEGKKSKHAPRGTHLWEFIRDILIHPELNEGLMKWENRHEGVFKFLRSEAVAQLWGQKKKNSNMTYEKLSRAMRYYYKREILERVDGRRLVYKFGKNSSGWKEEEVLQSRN
# How it was run: as §1
# CRX = CRX (Homo sapiens, UniProt O43186 1-299); details: protein: recombinant; tags: N-terminal GST; dsDNA, one strand shown
# Chain of CRX (O43186 whole entry): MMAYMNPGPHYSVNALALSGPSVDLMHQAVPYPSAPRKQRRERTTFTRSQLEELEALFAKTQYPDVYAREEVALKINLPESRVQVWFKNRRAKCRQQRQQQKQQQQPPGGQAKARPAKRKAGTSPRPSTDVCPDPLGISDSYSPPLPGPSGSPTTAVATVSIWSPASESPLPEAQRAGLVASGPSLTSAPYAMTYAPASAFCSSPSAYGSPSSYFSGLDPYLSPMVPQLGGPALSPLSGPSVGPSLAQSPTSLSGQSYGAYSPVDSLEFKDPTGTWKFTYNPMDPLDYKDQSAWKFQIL
# How it was run: as §1
# ETV1 = ETV1 (Homo sapiens, UniProt P50549 1-477); details: protein: recombinant; tags: N-terminal GST; dsDNA, one strand shown
# Chain of ETV1 (P50549 whole entry): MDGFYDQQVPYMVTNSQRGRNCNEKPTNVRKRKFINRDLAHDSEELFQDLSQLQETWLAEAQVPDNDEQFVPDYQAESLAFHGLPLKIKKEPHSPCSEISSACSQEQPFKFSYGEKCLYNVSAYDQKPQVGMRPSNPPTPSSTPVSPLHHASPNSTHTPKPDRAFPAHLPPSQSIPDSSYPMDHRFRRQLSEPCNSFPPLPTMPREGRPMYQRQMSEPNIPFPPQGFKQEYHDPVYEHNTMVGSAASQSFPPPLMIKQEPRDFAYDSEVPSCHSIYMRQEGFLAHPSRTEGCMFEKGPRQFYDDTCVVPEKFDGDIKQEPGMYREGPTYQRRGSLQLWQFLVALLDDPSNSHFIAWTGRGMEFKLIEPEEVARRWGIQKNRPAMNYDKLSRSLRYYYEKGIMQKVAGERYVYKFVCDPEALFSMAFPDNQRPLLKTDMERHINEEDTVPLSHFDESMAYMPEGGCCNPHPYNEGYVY
# How it was run: as §1
# ERF = molecular target: T6, ERF (Homo sapiens, UniProt P50548 1-548); details: protein: recombinant; tags: N-terminal GST; dsDNA, one strand shown
# T6 sequence: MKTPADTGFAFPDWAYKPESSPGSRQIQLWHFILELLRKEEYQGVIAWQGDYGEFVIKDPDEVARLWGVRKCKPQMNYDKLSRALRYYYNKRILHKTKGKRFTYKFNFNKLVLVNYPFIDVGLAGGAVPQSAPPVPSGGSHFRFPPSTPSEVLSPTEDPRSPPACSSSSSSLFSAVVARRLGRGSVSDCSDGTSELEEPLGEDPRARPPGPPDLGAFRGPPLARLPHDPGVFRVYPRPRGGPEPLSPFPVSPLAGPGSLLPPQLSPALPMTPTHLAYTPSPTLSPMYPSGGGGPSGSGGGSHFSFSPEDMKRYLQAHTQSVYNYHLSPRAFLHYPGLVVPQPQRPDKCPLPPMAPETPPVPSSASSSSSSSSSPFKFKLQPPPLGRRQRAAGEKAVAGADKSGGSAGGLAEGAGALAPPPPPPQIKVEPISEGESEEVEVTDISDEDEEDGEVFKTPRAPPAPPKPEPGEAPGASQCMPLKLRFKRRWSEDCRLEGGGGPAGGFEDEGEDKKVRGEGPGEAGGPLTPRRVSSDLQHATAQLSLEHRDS
# How it was run: as §1
# ETV3L = molecular target: T7, ETV3L (Homo sapiens, UniProt Q6ZN32 1-361); details: protein: recombinant; tags: N-terminal GST; dsDNA, one strand shown
# T7 sequence: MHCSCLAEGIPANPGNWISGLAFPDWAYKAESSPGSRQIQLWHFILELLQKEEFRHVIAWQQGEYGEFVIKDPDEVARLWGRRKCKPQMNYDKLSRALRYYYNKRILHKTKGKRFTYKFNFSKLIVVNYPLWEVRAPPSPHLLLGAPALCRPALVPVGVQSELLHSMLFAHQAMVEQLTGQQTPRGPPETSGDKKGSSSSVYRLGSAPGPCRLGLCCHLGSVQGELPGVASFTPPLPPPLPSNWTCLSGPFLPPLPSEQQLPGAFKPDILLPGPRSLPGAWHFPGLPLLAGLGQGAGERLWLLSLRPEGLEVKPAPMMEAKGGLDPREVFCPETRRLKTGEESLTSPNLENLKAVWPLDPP
# How it was run: as §1
# ETS2 = molecular target: T8, ETS2 (Homo sapiens, UniProt P15036 1-469); details: protein: recombinant; tags: N-terminal GST; dsDNA, one strand shown
# T8 sequence: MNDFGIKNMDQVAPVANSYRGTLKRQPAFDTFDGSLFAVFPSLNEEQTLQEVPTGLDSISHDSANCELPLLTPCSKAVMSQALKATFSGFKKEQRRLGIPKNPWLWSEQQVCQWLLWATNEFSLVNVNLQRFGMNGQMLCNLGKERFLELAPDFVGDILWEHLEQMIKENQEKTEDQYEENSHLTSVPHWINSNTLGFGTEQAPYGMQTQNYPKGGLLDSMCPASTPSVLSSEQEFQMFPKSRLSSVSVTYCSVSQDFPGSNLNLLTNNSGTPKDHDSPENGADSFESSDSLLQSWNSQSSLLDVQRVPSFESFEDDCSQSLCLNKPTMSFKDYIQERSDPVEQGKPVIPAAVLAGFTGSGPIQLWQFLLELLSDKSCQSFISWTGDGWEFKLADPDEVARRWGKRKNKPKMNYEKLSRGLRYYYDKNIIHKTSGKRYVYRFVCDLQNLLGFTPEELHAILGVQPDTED
# How it was run: as §1
# SPDEF = molecular target: T9, SPDEF (Homo sapiens, UniProt O95238 1-335); details: protein: recombinant; tags: N-terminal GST; dsDNA, one strand shown
# T9 sequence: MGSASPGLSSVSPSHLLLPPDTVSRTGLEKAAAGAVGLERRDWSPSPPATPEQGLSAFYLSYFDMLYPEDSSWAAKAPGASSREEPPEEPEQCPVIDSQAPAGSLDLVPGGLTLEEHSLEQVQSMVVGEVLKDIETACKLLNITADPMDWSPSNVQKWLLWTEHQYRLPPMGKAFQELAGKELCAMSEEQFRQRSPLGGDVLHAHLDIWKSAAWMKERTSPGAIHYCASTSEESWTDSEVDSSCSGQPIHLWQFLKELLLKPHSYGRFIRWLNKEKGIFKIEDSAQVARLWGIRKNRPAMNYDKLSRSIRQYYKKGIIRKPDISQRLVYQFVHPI
# How it was run: as §1
# ETV7 = molecular target: T10, ETV7 (Homo sapiens, UniProt Q9Y603 1-341); details: protein: recombinant; tags: N-terminal GST; dsDNA, one strand shown
# T10 sequence: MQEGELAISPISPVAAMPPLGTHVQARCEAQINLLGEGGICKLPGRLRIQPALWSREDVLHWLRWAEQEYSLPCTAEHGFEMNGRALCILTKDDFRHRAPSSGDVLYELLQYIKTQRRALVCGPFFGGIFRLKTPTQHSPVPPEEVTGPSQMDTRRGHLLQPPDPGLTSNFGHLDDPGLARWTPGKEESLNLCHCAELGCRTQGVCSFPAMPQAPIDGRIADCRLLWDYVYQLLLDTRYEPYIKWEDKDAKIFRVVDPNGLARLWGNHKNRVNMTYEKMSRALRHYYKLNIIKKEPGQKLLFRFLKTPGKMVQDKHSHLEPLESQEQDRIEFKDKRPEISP
# How it was run: as §1
# ELF5 = molecular target: T11, ELF5 (Homo sapiens, UniProt Q9UKW6-2 1-255); details: protein: recombinant; tags: N-terminal GST; dsDNA, one strand shown
# T11 sequence: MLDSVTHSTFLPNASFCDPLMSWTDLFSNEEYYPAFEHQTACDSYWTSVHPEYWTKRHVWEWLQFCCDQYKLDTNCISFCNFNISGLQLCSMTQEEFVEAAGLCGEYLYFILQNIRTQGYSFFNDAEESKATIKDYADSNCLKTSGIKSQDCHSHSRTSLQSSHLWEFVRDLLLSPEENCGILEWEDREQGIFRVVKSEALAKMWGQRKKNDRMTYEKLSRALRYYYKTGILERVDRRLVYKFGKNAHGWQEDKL
# How it was run: as §1
# ETV3 = molecular target: T12, ETV3 (Homo sapiens, UniProt P41162-2 1-143); details: protein: recombinant; tags: N-terminal GST; dsDNA, one strand shown
# T12 sequence: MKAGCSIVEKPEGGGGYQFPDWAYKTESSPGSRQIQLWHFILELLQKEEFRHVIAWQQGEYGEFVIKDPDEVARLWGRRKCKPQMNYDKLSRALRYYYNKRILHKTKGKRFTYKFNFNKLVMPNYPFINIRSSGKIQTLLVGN
# How it was run: as §1
# ETV6 = ETV6 (Homo sapiens, UniProt P41212 1-452); details: protein: recombinant; tags: N-terminal GST; dsDNA, one strand shown
# Chain of ETV6 (P41212 whole entry): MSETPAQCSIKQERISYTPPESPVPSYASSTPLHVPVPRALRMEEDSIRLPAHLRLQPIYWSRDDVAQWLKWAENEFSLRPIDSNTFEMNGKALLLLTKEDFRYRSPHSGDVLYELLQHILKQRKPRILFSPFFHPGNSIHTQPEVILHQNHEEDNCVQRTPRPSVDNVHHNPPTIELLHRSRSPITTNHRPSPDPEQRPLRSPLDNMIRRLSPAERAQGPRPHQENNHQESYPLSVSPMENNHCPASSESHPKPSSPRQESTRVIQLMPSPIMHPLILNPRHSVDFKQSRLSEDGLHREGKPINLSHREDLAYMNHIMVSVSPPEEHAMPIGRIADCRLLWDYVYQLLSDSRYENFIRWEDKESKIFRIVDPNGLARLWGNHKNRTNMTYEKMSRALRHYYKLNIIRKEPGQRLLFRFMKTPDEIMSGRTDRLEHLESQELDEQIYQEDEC
# How it was run: as §1
sequence,measurement,setting,value
CTTGGT,binding signal,FEV,"1.33 fold enrichment (6-mer frequency, TF over GST control)"
same,binding signal,ETV5,"1.46 fold enrichment (6-mer frequency, TF over GST control)"
same,binding signal,HSF1,"1.18 fold enrichment (6-mer frequency, TF over GST control)"
same,binding signal,SPIC,"1.61 fold enrichment (6-mer frequency, TF over GST control)"
same,binding signal,ELF4,"1.58 fold enrichment (6-mer frequency, TF over GST control)"
same,binding signal,ELK4,"1.53 fold enrichment (6-mer frequency, TF over GST control)"
same,binding signal,ETV2,"1.53 fold enrichment (6-mer frequency, TF over GST control)"
same,binding signal,ELF3,"1.51 fold enrichment (6-mer frequency, TF over GST control)"
same,binding signal,CRX,"1.21 fold enrichment (6-mer frequency, TF over GST control)"
same,binding signal,ETV1,"1.53 fold enrichment (6-mer frequency, TF over GST control)"
same,binding signal,ERF,"1.34 fold enrichment (6-mer frequency, TF over GST control)"
same,binding signal,ETV3L,"1.47 fold enrichment (6-mer frequency, TF over GST control)"
same,binding signal,ETS2,"1.45 fold enrichment (6-mer frequency, TF over GST control)"
same,binding signal,SPDEF,"1.51 fold enrichment (6-mer frequency, TF over GST control)"
same,binding signal,ETV7,"1.49 fold enrichment (6-mer frequency, TF over GST control)"
same,binding signal,ELF5,"1.37 fold enrichment (6-mer frequency, TF over GST control)"
same,binding signal,ETV3,"1.34 fold enrichment (6-mer frequency, TF over GST control)"
same,binding signal,ETV6,"1.44 fold enrichment (6-mer frequency, TF over GST control)"
